This is an account of results in the OligoGym collection.
Note: reference of the scale not given here.

The first experiment addresses CCNA1. The experiment in a line: pooled miR-30 sensor sort-seq; sequence = guide strand. The following applies: shRNA.
TTGCTTGCTGAGGTCGATGGGG registered a sensor-assay potency score (higher = more potent) of -0.835.

TTAGCCAGGTTCTCAGTCCTGA: the sensor-assay potency score (higher = more potent) is -0.236.

In turn, TTTCACTTAATGAATACCCTGT yielded a sensor-assay potency score (higher = more potent) of 1.11.

The sequence TAGAACTTTCAGAAGCAAGTGT displayed a sensor-assay potency score (higher = more potent) of 0.493.

Turning to TGAGTATCTGACAAGCATCGGG, the sensor-assay potency score (higher = more potent) is 0.0337.

In turn, TATATCTCTTCATATTTCGAAG came in with a sensor-assay potency score (higher = more potent) of -1.14.

TGATATAGACAAACTCGTCTAC: the sensor-assay potency score (higher = more potent) was found to be 0.267.

TAATTGCTTGCTGAGGTCGATG: the sensor-assay potency score (higher = more potent) was -1.07.

Sequence TTTGTGTATGTATCATCGGTGA had a sensor-assay potency score (higher = more potent) of -0.746.

The target in a further experiment is CCNG1. The experiment is described as above. The note with it: shRNA.
Turning to TTAACTCTACACACTTCTGTGC, the sensor-assay potency score (higher = more potent) worked out at 0.175.

With TTAGTCTCAAACCACAGACCTT, the sensor-assay potency score (higher = more potent) was -1.23.

Regarding TTCAGTTGAGCTTCTAGTCTTT, the sensor-assay potency score (higher = more potent) is 0.39.

Sequence TTTAGACAGGAATCTGTCCAGT came in with a sensor-assay potency score (higher = more potent) of -0.19.

TAGTCTTGCAGTCATTCTGAGG displayed a sensor-assay potency score (higher = more potent) of -1.44.

The sequence TTCTGTTAACTCTACACACTTC returned a sensor-assay potency score (higher = more potent) of -0.348.

As for TTCAACTTCTGAACATTTGGTT, the sensor-assay potency score (higher = more potent) was 0.69.

Sequence TTGGATACAAGCTCTTGCCAGA came in with a sensor-assay potency score (higher = more potent) of -0.511.

In turn, TTCATTTTAGACAGGAATCTGT returned a sensor-assay potency score (higher = more potent) of 0.0756.

Sequence TTCTATTGATTTTACAGCCAAA yielded a sensor-assay potency score (higher = more potent) of -1.32.

As for TCTGAAGACATTCTATTCCTTC, the sensor-assay potency score (higher = more potent) is -0.269.

TAGCATTTCACATTTAGGCTTT gave a sensor-assay potency score (higher = more potent) of 0.478.

Turning to TTAGTCTTGCAGTCATTCTGAG, the sensor-assay potency score (higher = more potent) was -0.381.

With TTTGGATACAAGCTCTTGCCAG, the sensor-assay potency score (higher = more potent) was -0.48.

TTTTAGACAGGAATCTGTCCAG: the sensor-assay potency score (higher = more potent) came out at 0.0176.

TTGGCTGACATCTAGACTCCTG showed a sensor-assay potency score (higher = more potent) of 0.244.

On to TACATTTGTGAAATGTTGCTTT, for which the sensor-assay potency score (higher = more potent) stood at 0.17.

Turning to TAGTCTCAAACCACAGACCTTT, the sensor-assay potency score (higher = more potent) was -0.816.

Sequence TTTGACTTTCCAACACACCTTC showed a sensor-assay potency score (higher = more potent) of 0.153.

The sequence TTGACTTTCCAACACACCTTCT displayed a sensor-assay potency score (higher = more potent) of -0.557.

The sequence TTAGCTTTGATTTGAATGCTTC displayed a sensor-assay potency score (higher = more potent) of 0.215.

Another experiment concerns the target CD180. The description is as above. The following applies: shRNA.
The sequence TTGAGTTGCAGACTGCAGCAGT came in with a sensor-assay potency score (higher = more potent) of 0.0591.

Consider TAAATTAATGGTGCTCTGCTGG, for which the sensor-assay potency score (higher = more potent) was -0.664.

The sequence TTGTGTTTGGTAGAGTGTCAGG came in with a sensor-assay potency score (higher = more potent) of -0.807.

TAGCTGAGGACATTCTTTGAAT returned a sensor-assay potency score (higher = more potent) of -0.948.

In turn, TTTAACTGCAAAAAATAGCAGA gave a sensor-assay potency score (higher = more potent) of -0.349.

Regarding TAGTAGAGTTCTGCAGACCATT, the sensor-assay potency score (higher = more potent) is -1.3.

Sequence TACACTGAGAACTAATTTCTTG yielded a sensor-assay potency score (higher = more potent) of -0.423.

As to TTTAACATTATTGCCATTGAAG, the sensor-assay potency score (higher = more potent) is -1.17.

In turn, TAGAGATGTAGTGTATAGCATT had a sensor-assay potency score (higher = more potent) of -1.05.

As for TTGGTCTTCGTGATAGTCCCAT, the sensor-assay potency score (higher = more potent) was 0.105.
